Screening data deposited in PubChem BioAssay by several laboratories.
LGR2 inh: Drosophila LGR2 receptor signaling inhibition; HEK293 LGR2, CRE-luciferase, bursicon-stimulated, 4 h; inhibition, % at 9.99 µM; 380,000 tested, 0.35% active; AID 720647;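 active means drop in luminescence signal, shown as inhibition above about 50% in the replicate tests, limit read from the data, passing the limit was not always enough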;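 further: agonist challenge used bursicon conditioned medium at about half maximal strength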
SENP8 block-1: inhibitors of human SENP8 protease | Q96LD8 | purified SENP8, Z-RLRGG-aminoluciferin cleavage, luminescence | inhibition, % at 10 µM | 330,000 tested, 1.2% active; in the data active means inhibition above about 50%
Target sequence (Q96LD8 whole entry, looked up): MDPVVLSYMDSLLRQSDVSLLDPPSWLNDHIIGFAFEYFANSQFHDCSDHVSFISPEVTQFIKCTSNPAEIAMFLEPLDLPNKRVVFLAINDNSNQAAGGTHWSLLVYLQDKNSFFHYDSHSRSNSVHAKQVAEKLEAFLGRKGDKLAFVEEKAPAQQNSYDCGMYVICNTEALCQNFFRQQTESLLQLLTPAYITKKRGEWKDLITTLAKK
HSP90 refold inh: inhibitors of HSP90 luciferase refolding in rabbit reticulocyte lysate. 290,000 tested, 0.91% active. luciferase refolding luminescence, 3 h. inhibition, % at 5.6 µM;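 active means inhibition above the screen-wide mean plus 3 SD, computed separately per campaign, cut at about 16% in these data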;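 further: 0% = DMSO wells and 100% = 60 µM geldanamycin wells; inhibitors lower the luminescence because luciferase stays unfolded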
SENP7 block: SENP7 protease inhibition; Q9BQF6; recombinant SENP7, Z-RLRGG-aminoluciferin luminescence, 40 min; inhibition, % at 5 µM; 330,000 tested, 1.5% active; AID 434973;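 active means inhibition above about 50% at the single test dose, limit read from the data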;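 further: plate controls were DMSO with enzyme for no effect and no enzyme buffer wells for full effect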
Target sequence (Q9BQF6 706-1050 limits assumed): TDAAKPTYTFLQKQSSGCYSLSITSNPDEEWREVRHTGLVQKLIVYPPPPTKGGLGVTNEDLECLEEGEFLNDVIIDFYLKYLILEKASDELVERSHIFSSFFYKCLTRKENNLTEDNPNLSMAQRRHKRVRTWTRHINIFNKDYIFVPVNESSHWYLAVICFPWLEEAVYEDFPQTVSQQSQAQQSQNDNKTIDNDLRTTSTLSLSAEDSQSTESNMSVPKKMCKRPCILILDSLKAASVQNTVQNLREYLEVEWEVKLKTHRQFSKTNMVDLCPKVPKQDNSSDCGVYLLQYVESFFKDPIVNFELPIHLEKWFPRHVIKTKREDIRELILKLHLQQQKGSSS
SENP6 inh: blocks the human protease SENP6; inhibition, % at 10 µM; Q9GZR1; Recombinant SENP6 catalytic domain, aminoluciferin luminescence; 330,000 tested, 1.8% active;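 active means inhibition above about 50% at the single tested dose, limit read from the data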;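 further: plate controls were DMSO wells with enzyme for no effect and DMSO wells lacking enzyme for full effect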
SENP8 block-2: inhibitors of human SENP8 protease. Q96LD8. recombinant SENP8, Nedd8 substrate fluorescence. inhibition, % at 20 µM. 360,000 tested, 0.64% active. AID 602440; in the data active means inhibition mostly above about 40%, no sharp cut-off; inactive means mostly below about 27%
SENP8 confirm: human SENP8 inhibition, confirmed | shares compounds with SENP7 block | Recombinant SENP8, Z-RLRGG-aminoluciferin luminescence, 60 min | inhibition, % at 12.5 µM | 6,200 tested, 40% active | AID 488912;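 active means mean inhibition across replicates above about 50%, limit read from the data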
SENP6 conf: confirmation of human SENP6 protease inhibitors. shares compounds with SENP7 block. recombinant SENP6, Z-RLRGG-aminoluciferin luminescence. inhibition, % at 12.5 µM. 6,200 tested, 58% active
SENP7 conf: human SENP7 inhibition, confirmed; shares compounds with SENP7 block; recombinant SENP7, Z-RLRGG-aminoluciferin luminescence, 40 min; inhibition, % at 12.5 µM; 6,200 tested, 69% active; AID 488917
Casp3 select: selectivity test for SENP inhibitors: human caspase-3 inhibition | shares compounds with SENP7 block | purified caspase-3, Z-DEVD-aminoluciferin luminescence, 60 min | inhibition, % at 12.5 µM | 6,200 tested, 60% active | AID 488918;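 active means mean inhibition above about 50%, limit read from the data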;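 further: plate controls were enzyme with DMSO for no effect and wells without caspase-3 for full effect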
SENP luc ctr: interferes with luciferase luminescence in SENP counter-screen | Pre-incubated SENP8/Z-RLRGG-aminoluciferin, luciferase luminescence interference | 6,200 tested, 39% active | inhibition, % at 12.5 µM | shares compounds with SENP7 block;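 active means mean inhibition above about 50% when retested at one dose, limit read from the data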;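 further: plate controls were DMSO wells with completed reaction for no effect and substrate without enzyme for full effect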
* hit, by the source's call; i = inactive; . = not tested or not shown. Most compounds without a hit are left out; they make up all but 2.3% or so of the library.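 How the source made its calls, unless noted: active means mean inhibition above about 50% in the one-dose retest (limit read from the data); inactive means the rest.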

SMILES	LGR2 inh	SENP8 block-1	HSP90 refold inh	SENP7 block	SENP6 inh	SENP8 block-2	SENP8 confirm	SENP6 conf	SENP7 conf	Casp3 select	SENP luc ctr
COc1cccc(NC(=O)C(=S)NC2CCCCC2)c1	23	10	4	52*	-26	19	59*	65*	84*	48	33
COc1ccc(/C(C)=N/N2CCCCC2)c(O)c1	-21	-3	2	8	-8	13	.	.	.	.	.
C[C@@H]1CN([C@H](C)CO)C(=O)c2cc(C#Cc3ccccc3F)cnc2O[C@@H]1CN(C)C(=O)C1CCC1	33	.	.	.	.	.	.	.	.	.	.
Oc1ccccc1C1=Nc2nc3ccccc3n2C(c2ccccc2)C1 (stereo not drawn)	-44	59*	-1	71*	79*	-407	23	23	37	49	34
C[C@H](CO)N1C[C@H](C)[C@H](CN(C)C)Oc2ccc(NC(=O)C3CCCCC3)cc2CC1=O	11	.	.	.	.	.	.	.	.	.	.
Cc1noc(C)c1NC(=O)Nc1cccc2c1O[C@@H](CN(C)C(=O)Nc1ccc3c(c1)OCO3)[C@H](C)CN([C@@H](C)CO)C2=O	3	.	.	.	.	.	.	.	.	.	.
CCOC(=O)/C(C#N)=N/Nc1ccc(S(=O)(=O)N2CCc3ccccc32)cc1	19	-3	2	2	-5	31	.	.	.	.	.
C(=C\c1nc(-c2ccccc2)no1)/c1ccccc1	-25	75*	-5	85*	84*	3	75*	82*	94*	65*	59*
Cc1ccc(C(=O)Nc2cnc3ccccn3c2=O)cc1	.	-9	4	9	3	-200	.	.	.	.	.
CN(C)S(=O)(=O)c1ccc(NC(=O)/C=C/c2ccccc2Cl)cc1	-27	-20	-3	-1	-8	-10	.	.	.	.	.
C[C@@H]1CN([C@@H](C)CO)C(=O)c2cc(NS(=O)(=O)c3ccc(Cl)cc3)ccc2O[C@@H](C)CCCCO[C@@H]1CN(C)C(=O)c1ccccc1	9	.	.	.	.	.	.	.	.	.	.
O=C(NCc1ccc(F)cc1)[C@@H]1[C@@H](CO)[C@@H]2Cn3c(cccc3=O)[C@H]1N2C(=O)C1CC1	-11	.	.	.	.	.	.	.	.	.	.
O=C(Nc1sc2c(c1C(=O)O)CCCCC2)c1ccccc1	-27	95*	4	83*	99*	-100	97*	100*	103*	98*	98*
NS(=O)(=O)c1ccc(N/N=C/c2ccccn2)c([N+](=O)[O-])c1	-9	-11	4	-10	-28	24	.	.	.	.	.
CCN(CC(=O)c1c(N)n(C)c(=O)n(C)c1=O)c1cccc2ccccc12	21	54*	-2	29	84*	-279	12	12	7	-4	-3
CC(C)C/C(O)=C/c1nc2cc(Cl)ccc2oc1=O	-8	-9	6	10	16	-11	.	.	.	.	.
CC(=O)/C(N=Nc1ccc2c(c1)OCO2)=C(\C)O	-59	59*	-4	83*	84*	8	-10	37	78*	74*	28
COc1ccc(C(=O)Nc2ccccc2C(=O)O)cc1Cl	.	94*	2	92*	97*	14	96*	97*	101*	95*	96*
CCc1nnc(NC(=O)CC(=O)Nc2ccccc2C(=O)O)s1	30	30	-1	55*	78*	-34	68*	63*	89*	88*	71*
CCN1CCC(N2CCN(c3ccc(Cl)cc3)CC2)CC1	.	1	3	2	78*	.	-12	-10	-9	5	0
c1cn2cc(-c3ccc4c(c3)OCO4)nc2s1	-17	50*	7	64*	73*	14	59*	56*	85*	79*	72*
O=C1CN(C(=O)c2ccc(Cl)c(S(=O)(=O)N3CCc4ccccc43)c2)c2ccccc2N1	9	4	-3	7	61*	9	-6	-8	-8	-4	-4
Cc1ccc(NC2=C/C(=N/S(=O)(=O)c3cccs3)c3ccccc3C2=O)cc1	.	46	1	69*	77*	94*	10	54*	12	3	-5
O=C(Nc1nc2ccsc2c(=O)s1)c1ccc(F)cc1Cl	.	86*	8	98*	89*	-104	44	52*	45	52*	4
NC(N)=N/N=C/c1ccccc1	.	9	0	2	-3	11	.	.	.	.	.
SMILES	LGR2 inh	SENP8 block-1	HSP90 refold inh	SENP7 block	SENP6 inh	SENP8 block-2	SENP8 confirm	SENP6 conf	SENP7 conf	Casp3 select	SENP luc ctr
O=C(Nc1cccc2ccccc12)N1CC=CCC1	.	14	3	42	65*	-426	-6	-5	-11	1	2
O=C(CSc1nc2ccccc2[nH]1)c1ccccc1F	-92	33	0	47	57*	3	51*	44	81*	63*	62*
O=c1oc(-c2cccs2)nc2sc3c(c12)CCCC3	-9	74*	0	89*	75*	-37	47	49	46	70*	20
COc1ccc(NC(=O)Nc2ccc3c(c2)C(=O)N([C@@H](C)CO)C[C@@H](C)[C@H](CN(C)S(=O)(=O)c2c(C)noc2C)OCCCC[C@H](C)O3)cc1	6	.	.	.	.	.	.	.	.	.	.
Cc1ccc(S(=O)(=O)N(C)C[C@@H]2Oc3ccc(NC(=O)Nc4ccc5c(c4)OCO5)cc3C(=O)N([C@H](C)CO)C[C@@H]2C)cc1	13	.	.	.	.	.	.	.	.	.	.
N/C(=N\OC(=O)c1ccc2ccccc2c1)c1cccc([N+](=O)[O-])c1	-29	-13	0	16	1	7	.	.	.	.	.
CC(=O)N=c1sc2ccccc2n1C	.	-6	-1	-6	4	14	.	.	.	.	.
NC(CC(=O)OC1CCCCC1)C(=O)OC1CCCCC1 (stereo not drawn)	.	2	-5	5	77*	12	-5	-8	-8	-4	-4
COc1ccc2c3c(n(C)c2c1)[C@H](CO)N(C(=O)Nc1ccccc1F)CC31CN(C)C1	-9	.	.	.	.	.	.	.	.	.	.
O=C(/C=C/c1ccccc1[N+](=O)[O-])NCCN1C(=O)S/C(=C\c2ccc(F)cc2)C1=O	-33	-11	-3	81*	18	19	-10	-3	-6	5	3
Fc1cccc(F)c1CSc1nc2ccccc2[nH]1	.	52*	2	74*	77*	9	62*	62*	89*	71*	74*
COc1cccc(NC(=O)c2cnn(-c3ccccc3)c2C)c1	-14	78*	9	85*	82*	6	8	85*	98*	89*	86*
NC(=O)c1c(NC(=O)c2ccccc2F)sc2c1CCCC2	-16	19	-1	20	56*	-160	-7	26	2	4	-4
